The source made the active and inactive calls. Unless noted, no rule for the calls is given here.
Assays:
[1] = system: Wnt5a (protein binding on small-molecule microarray); assay: Wnt5a binders on small-molecule microarray, primary screen, biophysical, 635/667 nm fluorescence (AID 1142); details: 635 nm fluorescence, higher = more signal;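 also: fluorescence read at 667 nm with signal to noise per printed feature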
[2] = cell viability in Huh7 cells, primary screen, cytotoxicity control for HCV replication inhibitor project, CellTiter-Glo luminescence, basal, 48 h (AID 1143); details: Huh7 HCV replicon, higher = more signal, called active from +8 up or from −8 down;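 also: Huh7 hepatoma cells carrying a hepatitis C replication reporter with no stimulus; test concentration not given here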
[3] = P. aeruginosa biofilm formation inhibitors, primary screen, PAO1 strain, BacTiter-Glo luminescence, LB-PBS (AID 1144); details: 12 h, higher = more signal
[4] = CREB reporter modulators without forskolin, primary screen, cell-based, PC12, CRE-LacZ reporter, unstimulated (AID 1145); details: no forskolin, luminescence, 4.5 h, higher = more signal, called active from +8 up or from −8 down
[5] = CREB reporter modulators under forskolin, primary screen, cell-based, PC12, CRE-LacZ reporter, forskolin-stimulated (AID 1146); details: luminescence, 4.5 h, higher = more signal, called active from +8 up or from −8 down;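 also: PC12 cells with 6xCRE LacZ reporter stimulated by forskolin 10 µM; beta-galactosidase reporter signal reflecting CREB driven transcription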
[6] = molecular target: Streptavidin (Streptomyces avidinii) (UniProt P22629); assay: streptavidin binders on small-molecule microarray, primary screen, artefact control for SMM compound annotation, biophysical, 635/667 nm fluorescence (AID 1147); details: streptavidin binding, higher = more signal;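 also: signal reflects streptavidin binding to arrayed compounds as a control protein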
[7] = small-molecule binders of probe aInhba, primary screen, biochemical, small-molecule microarray, 635/667 nm fluorescence (AID 1148); details: higher = more signal;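 also: score merges 667nm spot fluorescence with signal-to-noise for antibody binding to printed compounds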
Torsin-1A (Homo sapiens) [8] = molecular target: Torsin-1A (Homo sapiens) (UniProt O14656); assay: torsin A binders from cell lysate, primary screen, small-molecule microarray, wild-type, 635/667 nm (AID 1149); details: COS7 hTOR1A-WT lysate, 635 nm fluorescence, higher = more signal
Torsin-1A (Homo sapiens) [9] = molecular target: Torsin-1A (Homo sapiens) (UniProt O14656); assay: small-molecule binders of mutant TOR1A in lysate, primary screen, cell lysate, small-molecule microarray, COS7 lysate, 635/667 nm fluorescence (AID 1150); details: COS7 hTOR1A mutant lysate, 635 nm fluorescence, higher = more signal;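 also: score pools 667 nm emission and signal to noise measuring lysate protein binding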
[10] = system: Sonic hedgehog protein (Shh); assay: small-molecule binders of Shh protein, primary screen, biochemical, small-molecule microarray, 635/667 nm fluorescence (AID 1151); details: small-molecule microarray binding, 635 nm fluorescence; higher = more signal;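 also: Shh protein binding to compounds spotted on small-molecule microarray slides; score combines spot fluorescence intensity with signal-to-noise across triplicate slides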

Sequence of Torsin-1A (Homo sapiens) (O14656 whole entry, looked up): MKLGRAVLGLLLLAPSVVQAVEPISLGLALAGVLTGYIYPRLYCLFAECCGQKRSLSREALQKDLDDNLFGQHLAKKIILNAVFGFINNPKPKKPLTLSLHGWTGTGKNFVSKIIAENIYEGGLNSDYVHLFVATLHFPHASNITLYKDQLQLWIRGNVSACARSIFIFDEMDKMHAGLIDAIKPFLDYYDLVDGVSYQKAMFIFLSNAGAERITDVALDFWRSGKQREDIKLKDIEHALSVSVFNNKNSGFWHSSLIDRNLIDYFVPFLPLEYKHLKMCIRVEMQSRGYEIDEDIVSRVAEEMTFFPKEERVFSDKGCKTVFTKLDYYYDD
Sequence of Streptavidin (Streptomyces avidinii) (P22629 whole entry, looked up): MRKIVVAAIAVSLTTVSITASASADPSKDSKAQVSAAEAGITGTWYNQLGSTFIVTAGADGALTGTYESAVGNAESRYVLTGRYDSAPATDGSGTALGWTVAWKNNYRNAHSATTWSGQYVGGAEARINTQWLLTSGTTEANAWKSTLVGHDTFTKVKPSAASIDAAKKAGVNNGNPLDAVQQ

| SMILES | composite z-score [1] | z-score [2] | z-score [3] | z-score [4] | z-score [5] | composite z-score [6] | composite z-score [7] | composite z-score (Torsin-1A (Homo sapiens) [8]) | composite z-score (Torsin-1A (Homo sapiens) [9]) | composite z-score [10] |
| --- | --- | --- | --- | --- | --- | --- | --- | --- | --- | --- |
| C[C@]1(C(=O)NCc2ccccc2)c2ccccc2C(=O)N(Cc2cc(F)cc(C(F)(F)F)c2)[C@H]1c1ccc(CO)cc1 | -0.0261 | -1.8 (inactive) | -0.255 (inactive) | 0.0909 (inactive) | -0.323 (inactive) | -0.859 | 0.13 | -0.956 | -1.47 | -0.436 |
| [N-]=[N+]=NCc1ccccc1C[C@@]1(C(=O)NCC(O)CO)N=C(c2ccc(OCCCO)cc2)O[C@@H]1c1ccccc1CN=[N+]=[N-] (stereo not given in full) | 0.604 | -1.84 (inactive) | -0.376 (inactive) | -0.435 (inactive) | -0.554 (inactive) | 1.43 | 0.533 | 0.441 | 1.39 | -0.393 |
| COCCOC(=O)N1C(=O)[C@@]2(c3cc(C#CCCO)ccc31)[C@H](c1ccc(O)cc1)N1[C@H](c3ccccc3)[C@H](c3ccccc3)OC(=O)[C@H]1[C@@H]2C(N)=O | 0.453 | -0.209 (inactive) | 0.393 (inactive) | 0.48 (inactive) | 0.73 (inactive) | -0.656 | 0.0388 | 0.553 | 0.883 | 0.493 |
| COCCOC(=O)N1C(=O)[C@@]2(c3cc(C#CCNC(N)=O)ccc31)[C@H](C(=O)N1CCc3cc(OC)c(OC)cc3C1)[C@H]1C(=O)O[C@H](c3ccccc3)[C@H](c3ccccc3)N1[C@@H]2c1ccc(OCCO)cc1 | 0.506 | -0.352 (inactive) | -1.42 (inactive) | -1.56 (inactive) | -0.549 (inactive) | 0.287 | -0.418 | -0.136 | 0.237 | 1.95 |
| CCCCCCCCCCC(O)C1C=CC2C(=O)N(Cc3ccccc3)C(=O)C2N1n1cnnc1 (stereo not given) | 0.418 | -4.02 (inactive) | -0.0968 (inactive) | -0.0137 (inactive) | -0.728 (inactive) | 0.744 | 0.437 | 0.0668 | 0.567 | -0.778 |
| CC(c1ccccc1)C(O)C1C=CC2C(=O)NC(=O)C2N1Nc1ccccn1 (stereo not given) | 0.211 | 1.25 (inactive) | -1.1 (inactive) | -0.329 (inactive) | -1.03 (inactive) | 0.0932 | 0.0906 | 0.763 | 0.197 | 0.341 |
| COc1cccc(C(=O)O[C@H]2CC[C@]3(C)C4=C(CCC3C2(C)C)[C@]2(C)CC[C@H]([C@H](C)CCCC(C)C)[C@@]2(C)CC4)c1 (stereo not given in full) | 0.0406 | -1 (inactive) | -1.11 (inactive) | 1.21 (inactive) | -0.687 (inactive) | 0.184 | -0.157 | 0.637 | 0.216 | 0.425 |
| COc1c(C)cc(-c2cc3c(c(-c4ccc(Oc5ccccc5)cc4)n2)[Si](C(C)C)(C(C)C)OC3)cc1C | 0.285 | -0.0304 (inactive) | 0.0144 (inactive) | 0.148 (inactive) | 0.151 (inactive) | -0.246 | 0.127 | -0.238 | 0.164 | 0.205 |
| C[C@]1(C(=O)NCc2ccccc2)c2ccccc2C(=O)N(Cc2ccc(OC(F)(F)F)cc2)[C@H]1c1ccc(CO)cc1 | 0.272 | -3.15 (inactive) | -0.808 (inactive) | 0.414 (inactive) | -0.958 (inactive) | -0.232 | -0.0719 | -0.0977 | 0.223 | -0.135 |
| C=C[C@@H](COC(C)=O)N(Cc1ccc([N+](=O)[O-])cc1)S(=O)(=O)c1ccc(Br)cc1 | 0.191 | -1.97 (inactive) | -0.91 (inactive) | 0.661 (inactive) | 0.127 (inactive) | 0.861 | 0.0869 | 0.474 | 0.0176 | 0.956 |
| CCCCCN1CC=CC23O[C@@H]4C=CCOC(=O)[C@@H]4[C@H]2C(=O)N(CCCO)[C@@H]3C1=O (stereo not given in full) | -0.465 | -2.93 (inactive) | -1.87 (inactive) | -1.85 (inactive) | -0.771 (inactive) | -0.866 | -0.208 | 2.03 | 2.31 | 1.25 |
| CCOC(=O)[C@H]1C[C@H]2O[C@@]23C[C@H]1C(=O)N1CCCC1[C@@H]3O[Si](C)(C)C(C)(C)C (stereo not given in full) | -0.489 | -2.14 (inactive) | 0.209 (inactive) | -1.59 (inactive) | -0.852 (inactive) | -0.266 | -0.245 | -0.235 | -0.178 | 1.1 |
| [N-]=[N+]=Nc1ccccc1C[C@]1(C(=O)NCCN2CCOCC2)N=C(c2ccc(OCCCO)cc2)O[C@H]1c1ccccc1 | 0.577 | -2.47 (inactive) | 0.355 (inactive) | 0.4 (inactive) | -0.604 (inactive) | -0.186 | 0.101 | 0.729 | 0.749 | 0.109 |
| O=c1cccc(CCc2ccccc2)o1 | -0.187 | -0.908 (inactive) | 0.624 (inactive) | 1.08 (inactive) | 1.03 (inactive) | -0.0374 | 0.0357 | -0.221 | -0.15 | 0.943 |
| COc1cc(CO)ccc1OC(C)=O | 0.226 | -2.07 (inactive) | -0.433 (inactive) | 0.0918 (inactive) | -0.874 (inactive) | 0.683 | -0.308 | 0.867 | 0.388 | 1.05 |
| C=CCOC(=O)[C@@H]1[C@H]2C(=O)O[C@H](c3ccccc3)[C@H](c3ccccc3)N2[C@H](c2ccc(OCCOC(=O)[C@@H]3C[C@@H]4C(=O)NCC(=O)N4[C@@H]3c3cccc(OCCO)c3)cc2)[C@@]12C(=O)Nc1ccc(I)cc12 | 1.02 | 0.0025 (inactive) | -0.0754 (inactive) | -0.545 (inactive) | -0.844 (inactive) | -0.0506 | 0.458 | 1.56 | 1.17 | 2.1 |
| CN1C(=O)C2C(C1=O)C1C=C(CCCO)C2C(c2cccs2)N1C (stereo not given) | 0.0691 | -0.273 (inactive) | 0.0748 (inactive) | 0.236 (inactive) | 0.289 (inactive) | -0.96 | 0.141 | -0.381 | -0.332 | -0.11 |
| CC(C)N1CC=CC23O[C@@H]4C=CCOC(=O)[C@@H]4[C@H]2C(=O)N(CCO)[C@@H]3C1=O (stereo not given in full) | -0.967 | 0.273 (inactive) | -0.289 (inactive) | -1.3 (inactive) | -0.67 (inactive) | -1.05 | -0.302 | -2.5 | -1.48 | 0.643 |
| Cc1ccccc1C(O)C1C=CC2C(=O)N(C)C(=O)C2N1N1CCCCC1 (stereo not given) | 0.343 | 0.896 (inactive) | 0.46 (inactive) | -0.133 (inactive) | -0.0415 (inactive) | 1.24 | 0.462 | 0.851 | 0.696 | 0.0488 |
| CCN(CC)c1ccc(N2CC=CC34O[C@@H]5C=CCCOC(=O)C5[C@H]3C(=O)N(CCCCCO)[C@@H]4C2=O)cc1 (stereo not given in full) | 0.0385 | -0.484 (inactive) | -0.947 (inactive) | 0.593 (inactive) | -0.686 (inactive) | -0.45 | 0.0173 | 0.846 | 0.307 | 0.16 |
| COC(=O)C(CC#Cc1ccc2c(c1)[C@]1(C(=O)N2)[C@H](c2ccc(OCCO)cc2)N2[C@H](c3ccccc3)[C@H](c3ccccc3)OC(=O)[C@H]2[C@@H]1C(=O)NC[C@H](O)c1ccccc1)C(=O)OC | 0.593 | -1.17 (inactive) | -0.923 (inactive) | 0.0384 (inactive) | -0.926 (inactive) | 0.472 | 0.0442 | 0.413 | 0.532 | 1.4 |
| CC(C)(C)OC(=O)CC[C@]1(C(=O)N2CCCCC2)N=C(c2ccc(OCCCO)cc2)O[C@H]1c1ccccc1N=[N+]=[N-] | 0.556 | -2.48 (inactive) | 0.043 (inactive) | 1.43 (inactive) | -1.57 (inactive) | 1.87 | 0.813 | 0.569 | 2.11 | 0.837 |

Reference: PubChem BioAssay
